Lassa entry inh = qHTS for Inhibitors of binding or entry into cells for Lassa Virus | AID 540256, 2011 | Potency, µM (titrated, usually from 37.9 µM), without a hit: top-dose activity change, negative = inhibition, hits mostly inhibitors | 1.2% of 300,000 active | Lassa virus pseudotype entry inhibition, cell reporter; calls by dose curve; tested in HEK293 cells; also: potency is read from the fitted curve at half-maximal effect; nearly all actives have a fitted effect of over 50% in size
HCMV antiviral = qHTS Assay for inhibitors of the human cytomegalovirus (HCMV); HFF cells, HCMV-luciferase reporter, 72 h; active compounds read low; activity change, negative = inhibition, % at 57.5 µM; 4.5% of 410,000 active; in the data active = activity change below about -60%; inconclusive = no clear call, values can overlap the other calls; inactive = above about -39%
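Cell-based, HFFs, 1000 cells/well, 16 h 37C; cpds in DMSO + HCMV-luc, MOI 1 PFU/cell; 72 h 37C; OneGlo luminescence after 5 min RT; norm. to buffer vs Salinomycin 10uM.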
Giardia FBPA inh = qHTS Assay for Inhibitors of Fructose-1,6-bisphosphate Aldolase from Giardia Lamblia. A8B2U2. purified Giardia FBPA. Potency, µM (titrated, usually from 59.6 µM), for inactives: at the top dose activity, negative = inhibition, hits mostly inhibitors. 0.71% of 290,000 active; also: potency is read from the fitted curve at half-maximal effect; nearly all actives have a fitted effect of over 55% in size
Target sequence (A8B2U2 whole entry, looked up): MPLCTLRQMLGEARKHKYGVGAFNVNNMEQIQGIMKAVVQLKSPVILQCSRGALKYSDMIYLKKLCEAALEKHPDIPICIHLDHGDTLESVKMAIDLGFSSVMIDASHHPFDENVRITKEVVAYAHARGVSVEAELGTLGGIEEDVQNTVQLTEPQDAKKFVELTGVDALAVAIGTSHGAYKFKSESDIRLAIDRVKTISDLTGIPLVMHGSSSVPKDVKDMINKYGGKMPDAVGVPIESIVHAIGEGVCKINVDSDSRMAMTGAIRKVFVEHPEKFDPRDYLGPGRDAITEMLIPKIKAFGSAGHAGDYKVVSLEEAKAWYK
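Giardia FBPA (40 nM reagent) was preincubated 10 min at RT with compound (up to 57.5 uM final), then substrate plus GAPDH/TPI/NAD/arsenate coupling system with diaphorase/resazurin was added; resorufin fluorescence (525/598 nm) was read after 20 min.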
MARV entry inh = qHTS for inhibitors of binding or entry into cells for Marburg Virus; Marburg virus pseudotyped entry inhibition, cell reporter; Potency, µM (titrated, usually from 37.8 µM), for inactives: top-dose activity change, negative = inhibition, most hits filed as inhibitors; 1.8% of 300,000 active; calls by dose curve; tested in HEK293 cells; also: potency is read from the fitted curve at half-maximal effect
FMDV inh = High Throughput Screening for Foot and Mouth Disease Virus Antivirals. FMDV antiviral cell-based qHTS. Potency, µM (top dose mostly 57.9 µM), without a hit: top-dose activity change, negative = inhibition, hits mostly inhibitors. 1.2% of 410,000 active. AID 1159524, 2015; calls by dose curve; tested in HEK293T cells; also: read-out not given here; potency is read from the fitted curve at half-maximal effect; nearly all actives have a fitted effect of over 45% in size
HCV inhibitor = qHTS Assay for Inhibitors of Hepatitis C Virus (HCV); Huh7.5.1 HCVcc-Cre infection, luciferase reporter, 44 h; Potency, µM (doses to about 41.8 µM), for inactives: at the top dose activity change, negative = inhibition, actives largely listed as inhibitors; 3.4% of 340,000 active; AID 651820, 2012; also: potency is read from the fitted curve at half-maximal effect
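Cells seeded at 1,000/well and cultured 4 h, then compounds added followed by HCVcc-Cre virus (~0.5 moi). After 44 h further culture, luciferase substrate was added, plates held 15 min at room temperature, and luminescence read for 15 sec.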
* marks the source's active call; other numbers are inactive results; ? = inconclusive; nt = not tested or not shown; ! = not active in a repeat; [ ] = remark or other dose. Compounds with a hit are over-represented: about 8.3% of the library has one in this group of screens. Unless noted, calls follow the shape of the dose curve; as a rule, active = well fitted curve in the direction sought with a large enough effect; inconclusive = small, poorly fitted or top-dose-only effect, or another doubt; inactive = no such curve, though single readings can be large; an effect the other way counts as inactive or inconclusive. % is scaled to controls: 0 for no effect and ±100 for the full control effect.

SMILES	Lassa entry inh	HCMV antiviral	Giardia FBPA inh	MARV entry inh	FMDV inh	HCV inhibitor
COc1cccc(C(c2nnnn2Cc2ccco2)N2CCN(c3cccc(C)c3C)CC2)c1OC (centres undefined)	?	-4	0%	?	9%	11µM*
Cc1cnc(-n2ncc(C(=O)NCc3ccncc3)c2C2CC2)nc1-c1cccs1	nt	nt	nt	nt	-29%	nt
Cc1ccc(NC(=O)Cn2nnc(C(=O)NCCc3ccccc3)c2N)cc1	36%[46.1 µM]	13	nt	-30%[46.1 µM]	-4%	nt
CCCCCc1c2c(cc(O)c1C(=O)O)OC(=O)c1c(cc(OC)cc1C(=O)CCCC)O2	nt	nt	13%	nt	32µM*!	8%
O=C(Nc1nc(-c2cc(Cl)sc2Cl)cs1)c1ccc(Br)s1	?	-11	-2%	?	-24%	?
C=CCc1ccc(OCc2ccc(C(=O)O)o2)c(OC)c1	?	180	11%	?	14µM*	22%
Cc1cccc(N2CCN(C(=O)c3ccc(S(=O)(=O)N(C)c4ccccc4)cc3)CC2)c1C	4.5µM*	?	nt	?	?	?
CCN(C(=O)CSc1nc2ccccc2n1CC(=O)Nc1cccc(C#N)c1)c1ccccc1	?	-3	nt	nt	-2%	nt
CCC1=C(OC(=O)N(CC)CC)N2C(=O)OC(=NCCOC)[C@]2(C)[C@H]2C1=CC[C@H]1C(=O)N(CC)C(=O)[C@H]12	nt	nt	0%	nt	nt	nt
Cc1ccc(C)c(CN2C(=O)c3ccccc3S(=O)c3ccc(C(=O)NCCc4ccc(Cl)cc4)cc32)c1 (centres undefined)	?	-13	nt	?	-10%	nt
CN(C)CC(C)(O)c1ccc2c(c1)CN(Cc1cnn(-c3ccccc3)c1)CCO2 (centres undefined)	nt	nt	nt	nt	-7%	nt
Cc1ccc(NC(=O)c2cc(S(=O)(=O)N3CCOCC3)c(Br)s2)cc1	10µM*	-39	1%	-25%	?	-25%
Cc1ccccc1CNc1ncnc2cc(Cl)ccc12	-6%	?	15%	4%	?	-60%
COc1ccc(C)cc1NS(=O)(=O)c1ccc(NC(=O)CN(c2cc([N+](=O)[O-])ccc2C)S(C)(=O)=O)cc1	?	-35	-11%	3.7µM*	-13%	10µM*
CCOc1cc(NC(=S)Nc2ccccc2)c(OCC)cc1NC(=O)c1ccc(OC)cc1	?	-66*	-22%	?	8%	?
CC(C)n1ncc2c(C(=O)N3CCN(c4ccc(F)cc4)CC3)cc(-c3ccccc3)nc21	nt	-70*	nt	nt	7%	-10%
Cc1ccc(S(=O)(=O)N[C@@H]2COC(=O)[C@@H](C)COC(=O)C/C=C/[C@H]2C)cc1	nt	nt	nt	7%[14.2 µM]	nt	nt
Cc1ccc(NC(=O)Cn2c(=O)n(CCc3ccccc3)c(=O)c3c4c(sc32)CCCC4)c(C)c1	29%[46.1 µM]	-4	nt	?	-6%	nt
Cc1cc(=O)c2cc(Cl)ccc2[nH]1	nt	-63*	0%	nt	-23%	-12%[8.37 µM]
Cc1nnc(N2CCC(C(=O)NCCc3ccccc3Cl)CC2)c2nn(-c3ccccc3)c(C)c12	-13%[46.1 µM]	-91*	nt	nt	-16%	nt
O=C(CNC(=O)c1ccccc1)N/N=C/c1cc(Br)ccc1O	?	96	-14%	?	-6%	?
O=C(Nc1ccc(S(=O)(=O)N2CCCCC2c2cccnc2)cc1)c1ccc(Br)cc1 (centres undefined)	?	-98*	nt	nt	?	nt
Cc1cc(C(=O)CSc2nnc(-c3ccccc3)n2Cc2ccc3c(c2)OCO3)c(C)n1C	14%	10	3%	19%	3%	-6%
Cc1cccc(OCc2ccc(C(=O)N3CCOCC3)o2)c1	5%	55	4%	-4%[46.1 µM]	21%	-9%
CCCc1nc(SCc2ccccn2)c2c(=O)n(C)c(=O)n(C)c2n1	nt	?	14%	nt	-2%	10µM*
SMILES	Lassa entry inh	HCMV antiviral	Giardia FBPA inh	MARV entry inh	FMDV inh	HCV inhibitor
COc1cccc(NS(=O)(=O)c2c(C)n(C)c(=O)n(C)c2=O)c1	nt	-70*	0%	nt	2%	14%
CC(C)=CCC/C(C)=C/CO/N=C1\C[C@@H](O)[C@@H](O)[C@@H]2[C@@H]3C(=O)N(C[C@@H]4CCCO4)C(=O)[C@@H]3CC[C@H]12	nt	nt	nt	-5%[14.2 µM]	nt	nt
CC1CCN(S(=O)(=O)c2ccc(C(=O)Nc3nnc(C4=COCCO4)o3)cc2)CC1	nt	-70*	nt	nt	-24%	?
Cc1ccc(N)c(Cl)c1	nt	nt	2%	nt	nt	nt
COc1cc2ncnc(NCc3ccc(C)o3)c2cc1OC	nt	0	-1%	nt	-28%	-14%
Cc1nn(-c2ccccn2)c2c1C(=O)C(Br)CC2 (centres undefined)	-5%	nt	5µM*	?	32µM*	-5%
CC(=O)NC(=S)Nc1ccc(NC(=O)COc2ccc(Cl)cc2Cl)cc1	5%	-14	4%	?	6%	?
C=CCOc1c(CNc2cccc(C(=O)O)c2)cccc1OCC	15%	-81*	23%	22%	6%	17%
O=C1COc2cc(S(=O)(=O)CCC(=O)N3CCN(c4ccccc4)CC3)c(Cl)cc2N1	-18%[46.1 µM]	-23	nt	nt	0%	nt
CCN(CC)c1ccc(C(=O)Nc2cccc(F)c2)cc1	?	-24	-2%	?	-16%	10µM*
CCOC(=O)c1ccc(N2C(=O)c3n[nH]c(C)c3C2c2ccc(OCC)cc2)cc1 (centres undefined)	?	-76*	nt	?	?	nt
CC(=O)c1cn(CCOc2ccccc2C)c2ccccc12	nt	-27	16%	nt	?	0.79µM*
CC(C)(CNC(=O)c1cc([N+](=O)[O-])ccc1N1CCC(Cc2ccccc2)CC1)N1CCOCC1	nt	-63*	nt	nt	-28%	?
